In PubChem BioAssay (NCATS):
Values joined by “and” are separate entries in the source; they are usually repeats but may differ in a detail not shown here. Equal values may be shown once. Results filed as inconclusive are left out. Active and inactive are the calls of the source. Unless noted, the call rests on the fitted dose curve; in most records, active means well fitted curve in the direction sought with a large enough effect; inconclusive means small, poorly fitted or top-dose-only effect, or another doubt; inactive means no such curve, though single readings can be large; an effect the other way counts as inactive or inconclusive.

Experiments:
[1] = target: Mitogen-activated protein kinase 10 (Mus musculus) (UniProt Q61831); experiment: JNK3 AlphaScreen Assay (AID 530; active means well fitted curve in either direction with a large enough effect, not every such curve was filed as active;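 further: kinase came from lysate of stimulated human HepG2 cells; signal reports phosphorylation of biotinylated GST-cJun 1-79 at Ser73 with 10 µM ATP; on the % scale 0 is the no-effect control and ±100 the full control effect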)
How it was run: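 Biotinylated GST-cJun(1-79) served as substrate for JNK3 in HepG2 lysates stimulated with IL-1beta and TNF-alpha. ATP was 10 uM final, pH 7.6. Ser73 phosphorylation was quantified by AlphaScreen (680 nm excitation).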

[2] = Cell Viability - N2a (AID 540); conditions: N2a mouse neuroblastoma cell viability; activity change, negative = cytotoxicity: at 92.2 µM (top of the series);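 further: cells exposed to compound for 40 h at 37 °C; nearly all actives have a fitted effect of over 45% in size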; further: potency means the concentration at half of the fitted maximal effect;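 on activity change, negative = cytotoxicity: plate controls were DMSO alone for no effect and tamoxifen control for full effect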
How it was run: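 In this qHTS cytotoxicity screen, ATP-dependent luciferase luminescence reports viable N2a cells after a 40 hr compound exposure in complete culture medium. Potencies are AC50 values from standard Hill equation fits.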

[3] = Cell Viability - NIH 3T3 (AID 541); conditions: NIH 3T3 cell viability, qHTS; at 92.2 µM (top of the series);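 further: cells exposed to compound for 40 hours; plate controls were DMSO alone for no effect and tamoxifen positive control for full effect; nearly all actives have a fitted effect of over 25% in size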
How it was run: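 In this cytotoxicity screen, acute toxicity is scored as an ATP drop measured by CellTiter-Glo in NIH 3T3 fibroblasts following a 40 hr, 37 °C incubation with compound.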

[4] = Cell Viability - HUV-EC-C (AID 542);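 further: cells exposed to compound for 40 hours; nearly all actives have a fitted effect of over 35% in size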; further: potency means the concentration at half of the fitted maximal effect; on activity change, negative = cytotoxicity: on the % scale 0 is the no-effect control and ±100 the full control effect
How it was run: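 Concentration-dependent ATP loss in HUV-EC-C cells is the measure. Exposure lasts 40 hr at 37 °C; luminescence follows CellTiter-Glo addition, and Hill fits give AC50.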

[5] = Cell Viability - H-4-II-E (AID 543);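 further: cells exposed to compound for 40 hours; nearly all actives have a fitted effect of over 35% in size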; further: potency means the concentration at half of the fitted maximal effect
How it was run: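 AC50 from Hill-modelled qHTS concentration-response curves. H-4-II-E rat hepatoma cells in complete medium, 40 hr exposure at 37 °C, viability by CellTiter-Glo ATP luminescence.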

[6] = Cell Viability - SH-SY5Y (AID 544); conditions: SH-SY5Y neuroblastoma cell viability; viability change, negative = cytotoxic: at 92.2 µM (top of the series);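 further: cells exposed to compound for 40 hours; nearly all actives have a fitted effect of over 55% in size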; further: potency means the concentration at half of the fitted maximal effect
How it was run: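 Quantitative HTS in SH-SY5Y neuroblastoma cells, 40 hr treatment at 37 °C, ATP content by luciferase luminescence; AC50 from Hill fits.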

[7] = Cell Viability - Renal Proximal Tubule (AID 545); conditions: renal proximal tubule cells viability, primary cells of rat origin; activity change, negative = cytotoxicity: at 91.7 µM (top of the series);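 further: cells exposed to compound for 40 hours; nearly all actives have a fitted effect of over 40% in size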; further: potency means the concentration at half of the fitted maximal effect
How it was run: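 Viability taken as intracellular ATP (CellTiter-Glo luminescence) after 40 hr, 37 °C compound treatment of primary proximal tubule cells from rat kidney, 1000 cells/well; Hill-equation fits of qHTS concentration-response data gave AC50.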

[8] = Cell Viability - Mesenchymal (AID 546); conditions: mesenchymal cells viability, qHTS; activity change, negative = cytotoxicity: at 91.7 µM (top of the series);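 further: cells exposed to compound for 40 hours before reading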; further: potency means the concentration at half of the fitted maximal effect
How it was run: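 In this qHTS cytotoxicity format, glomerulus-derived human mesenchymal kidney cells received compound for 40 hr, then luciferase-based ATP quantitation. Concentration-response data were fitted with the Hill equation.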

[9] = Cellular Toxicity (caspase-3) HepG2 (AID 654); further: potency means the concentration at half of the fitted maximal effect;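 on caspase-3 activation: cells exposed to compound for 16 hours before reading; 0% = DMSO alone and 100% = caspase signal from 100 µM tamoxifen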
How it was run: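 Concentration-response AC50 values reflect caspase-3/7 induction in HepG2 cells after 16 hours of compound exposure, quantified by luminescence from liberated aminoluciferin and referenced to 100 uM tamoxifen as full stimulation.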

[10] = Cellular Toxicity (caspase-3) Jurkat (AID 655); conditions: Jurkat caspase-3 activation, luminescence, DMSO = 0%, tamoxifen = 100%; at 92.2 µM (top of the series);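 further: cells exposed to compound for 16 h at 37 °C before reading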
How it was run: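 Luminescent Caspase-Glo 3/7 read-out (20 min, room temperature) after 16 h compound treatment at 37 C of 5000 Jurkat cells per well. AC50 derived by Hill-equation fitting, scaled between DMSO basal and 100 uM tamoxifen stimulation.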

[11] = Cellular Toxicity (caspase-3) HUV-EC-C (AID 656); further: potency means the concentration at half of the fitted maximal effect
How it was run: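 Luminescent Caspase-Glo 3/7 readout after 16 h, 37 °C compound exposure of HUV-EC-C endothelial cells, 1000 per well, complete medium. AC50 derived by Hill fitting, with DMSO as baseline and 100 uM tamoxifen as full activation.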

[12] = Cellular Toxicity (caspase-3) MRC-5 (AID 659); conditions: Potency: caspase-3 activation; further: potency means the concentration at half of the fitted maximal effect;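 on caspase-3 activation: 0% = DMSO basal and 100% = 10 µM staurosporine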
How it was run: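 Apoptosis readout in MRC-5 cells: luciferase light generated after caspase 3/7 cleaves a peptide-aminoluciferin substrate, measured post 16 hr compound incubation at 37 °C.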

[13] = Cellular Toxicity (caspase-3) Mesangial (AID 660); conditions: mesangial cells, normalized: DMSO 0%, 100 µM tamoxifen 100%; at 91.7 µM (top of the series);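 further: combined caspase 3 and 7 activity read by Caspase-Glo luminescence; cells exposed to compound for 16 h before the caspase read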
How it was run: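 AC50 values come from Hill-equation fits of caspase 3/7 activation, measured as Caspase-Glo luminescence in human glomerular mesangial cells exposed to compound for 16 h at 37 °C; 100% set by 100 uM tamoxifen.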

[14] = Cellular Toxicity (caspase-3) SK-N-SH (AID 661); further: potency means the concentration at half of the fitted maximal effect;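 on caspase-3 activation: 0% = DMSO basal and 100% = 10 µM staurosporine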
How it was run: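 Apoptosis readout in SK-N-SH neuroblastoma: Caspase-Glo 3/7 luminescence following 16 hr treatment in complete culture medium. Normalization used DMSO and 10 uM staurosporine controls.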

[15] = Stat Signaling Pathway (AID 446; active means well fitted curve in either direction with a large enough effect, not every such curve was filed as active;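 further: ME-180 cervical cancer cells given 40 pM IL-6 alongside compound; SIE-controlled beta-lactamase reporter measured as 460/530 nm FRET emission ratio; on the % scale 0 is the no-effect control and ±100 the full control effect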); conditions: ME-180 (cervical carcinoma) SIE beta-lactamase reporter, IL-6 stimulated, 5 h
How it was run: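 FRET read-out (405 nm excitation, 460/530 nm emission) of a beta-lactamase reporter under a STAT-inducible element in ME-180 cervical carcinoma cells. Cells with compound receive 40 pM IL-6 for 5 h. Values are normalised to AC90 stimulation and AC90 JAK-inhibitor controls.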

[16] = target: Glucocorticoid receptor (Homo sapiens) (UniProt P04150); experiment: GR-GFP Redistribution (AID 450;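 active means compounds whose dose series gives a full or clear partial fitted curve of increased nuclear translocation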; further: potency means the concentration at half of the fitted maximal effect); conditions: U2OS GR-GFP nuclear translocation, laser cytometry, 2 h
Glucocorticoid receptor (Homo sapiens), sequence (P04150 whole entry, looked up, the tested form may be a part): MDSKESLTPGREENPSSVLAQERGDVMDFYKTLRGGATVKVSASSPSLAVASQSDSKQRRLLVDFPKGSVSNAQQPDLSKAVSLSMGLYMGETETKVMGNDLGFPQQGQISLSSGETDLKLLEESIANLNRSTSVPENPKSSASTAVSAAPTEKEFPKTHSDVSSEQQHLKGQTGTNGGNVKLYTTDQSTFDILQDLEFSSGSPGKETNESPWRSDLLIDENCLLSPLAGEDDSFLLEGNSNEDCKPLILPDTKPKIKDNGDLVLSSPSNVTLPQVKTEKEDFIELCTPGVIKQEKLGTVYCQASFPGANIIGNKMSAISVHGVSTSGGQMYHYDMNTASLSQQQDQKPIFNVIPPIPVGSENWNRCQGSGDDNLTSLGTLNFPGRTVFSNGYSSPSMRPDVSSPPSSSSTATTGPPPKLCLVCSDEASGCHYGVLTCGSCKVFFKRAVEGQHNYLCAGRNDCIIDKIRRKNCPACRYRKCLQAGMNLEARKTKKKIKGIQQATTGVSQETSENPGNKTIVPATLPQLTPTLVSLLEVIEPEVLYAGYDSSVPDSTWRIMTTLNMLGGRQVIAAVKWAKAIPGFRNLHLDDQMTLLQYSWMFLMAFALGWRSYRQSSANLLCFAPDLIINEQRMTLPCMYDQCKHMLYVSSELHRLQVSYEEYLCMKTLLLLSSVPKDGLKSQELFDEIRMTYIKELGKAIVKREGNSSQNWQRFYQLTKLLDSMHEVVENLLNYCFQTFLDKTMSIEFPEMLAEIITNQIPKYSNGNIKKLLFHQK

[17] = target: Glucocorticoid receptor (Homo sapiens) (UniProt P04150); experiment: GR-EFC Redistribution (AID 451; calls by dose curve; further: potency means the concentration at half of the fitted maximal effect); conditions: CHO-K1 GR-EFC translocation, beta-gal luminescence, 2 h
How it was run: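 CHO-K1 cells stably expressing nuclear-localized β-gal enzyme acceptor and GR fused C-terminally to the enzyme donor fragment; ligand-driven nuclear translocation restores β-gal by complementation. Compounds titrated up to 46 uM final, 2 h at 37 °C; luminescence read.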

[18] = target: 3',5'-cyclic-AMP phosphodiesterase 4B (Homo sapiens) (UniProt Q07343); experiment: qHTS Assay for Inhibitors of PDE-IV (AID 607; active means well fitted activation curve with a large enough effect in the main read-out, with a control signal flat, not every such curve was filed as active; further: % of control where 0% means no effect)
3',5'-cyclic-AMP phosphodiesterase 4B (Homo sapiens), sequence (Q07343 whole entry, looked up): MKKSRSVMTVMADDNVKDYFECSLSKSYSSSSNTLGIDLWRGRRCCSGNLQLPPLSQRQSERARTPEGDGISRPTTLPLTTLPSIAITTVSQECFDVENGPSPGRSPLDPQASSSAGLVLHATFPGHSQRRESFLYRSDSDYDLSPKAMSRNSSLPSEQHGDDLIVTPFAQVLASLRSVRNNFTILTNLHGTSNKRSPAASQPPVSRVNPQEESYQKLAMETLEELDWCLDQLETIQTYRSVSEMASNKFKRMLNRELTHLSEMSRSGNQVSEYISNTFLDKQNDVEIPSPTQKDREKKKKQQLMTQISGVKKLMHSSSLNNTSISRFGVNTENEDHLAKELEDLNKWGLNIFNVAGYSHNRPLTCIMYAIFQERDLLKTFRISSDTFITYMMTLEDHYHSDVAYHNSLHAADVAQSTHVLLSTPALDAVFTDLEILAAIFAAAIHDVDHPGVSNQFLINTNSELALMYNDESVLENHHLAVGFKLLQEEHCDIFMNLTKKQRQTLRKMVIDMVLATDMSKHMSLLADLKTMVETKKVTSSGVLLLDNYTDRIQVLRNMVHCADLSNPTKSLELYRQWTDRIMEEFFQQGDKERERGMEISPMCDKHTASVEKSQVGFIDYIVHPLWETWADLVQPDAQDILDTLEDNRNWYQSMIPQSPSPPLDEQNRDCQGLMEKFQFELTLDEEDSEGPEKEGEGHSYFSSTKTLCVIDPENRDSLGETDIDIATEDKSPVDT
How it was run: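 Cell-based read-out of cAMP via a modified cyclic nucleotide-gated channel and membrane potential dye (535/590 nm) in HEK293 cells expressing PDE4 endogenously. Compounds tested up to 22.9 uM final; 100 uM RO 20-1724 reference.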

[19] = Cellular Toxicity (caspase-3) SHSY5Y (AID 657)
How it was run: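 Luminescent Caspase-Glo 3/7 read-out, 1 hr room temperature, follows 16 hours of compound treatment of SH-SY5Y cells at 37 °C. Normalization: DMSO basal, 10 uM staurosporine as 100%; AC50 values from Hill-equation concentration-response fits.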

[20] = Cellular Toxicity (caspase-3) BJ (AID 658);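 further: 0% = DMSO basal and 100% = 10 µM staurosporine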
How it was run: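 Plated BJ cells (1000/well) rested 5 hr, received compound for 16 hr at 37 °C, then Caspase-Glo 3/7 reagent for 1 hr at room temperature before luminescence reading.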

CC1=C(/C=C/C(C)=C/C=C/C(C)=C/C(=O)Nc2ccc(O)cc2)C(C)(C)CCC1
active: Potency [2] 31.6 µM | activity change, negative = cytotoxicity [3] -85.6% | Potency [4] 31.6 µM | Potency [5] 20 µM | Potency [6] 12.6 µM | Potency [7] 20 µM | Potency [8] 31.6 µM | Potency [9] 31.6 µM | caspase-3 activation [10] -0.319% | Potency [11] 31.6 µM | Potency [12] 31.6 µM | caspase-3 activation [13] 91% | Potency [14] 31.6 µM
inactive: outcome [1]

C[C@@H](O)[C@H]1C(=O)N2C(C(=O)O)=C(S[C@@H]3CN[C@H](C(=O)N(C)C)C3)[C@H](C)[C@H]12
inactive: activity, negative = inhibition ([15]; at 17.2 µM (top of the series)) -18.6% | Potency [16] > 20.6 µM | Potency [17] > 20.6 µM | outcome [1] | outcome [18]

CC(=O)O[C@]1(C(C)=O)CC[C@H]2[C@@H]3C=C(Cl)C4=CC(=O)[C@@H]5C[C@@H]5[C@]4(C)[C@H]3CC[C@@]21C
inactive: outcome [1] | Potency [4] | Potency [6] | Potency [7] | Potency [8] | Potency [9] | caspase-3 activation [10] 11.6% | Potency [11] | outcome [19] | outcome [20] | Potency [12] | caspase-3 activation [13] -0.0763% | Potency [14]
active: activity change, negative = cytotoxicity [3] -124%

O=c1[nH]cnc2c1ncn2[C@H]1CC[C@@H](CO)O1
inactive: Potency [2] | activity change, negative = cytotoxicity [3] 6.95% | Potency [4] | Potency [5] | Potency [6] | Potency [7] | Potency [8] | Potency [9] | caspase-3 activation [10] 3.7% | Potency [11] | outcome [19] | outcome [20] | Potency [12] | caspase-3 activation [13] -0.684% | Potency [14]

CC(C)[C@H](CO)Nc1nc(Nc2ccc(C(=O)O)c(Cl)c2)c2ncn(C(C)C)c2n1
inactive: Potency [16] > 46 µM | Potency [17] > 46 µM | outcome [1]

Nc1ncnc2c1ncn2[C@@H]1O[C@@H](CO)[C@H](O)[C@H]1O
inactive: activity, negative = inhibition ([15]; at 17.2 µM (top of the series)) -10% | Potency [16] > 20.6 µM | Potency [17] > 20.6 µM | outcome [1] | outcome [18]

NCCS
inactive: activity, negative = inhibition ([15]; at 38 µM (top of the series)) -9.49% | outcome [1] | outcome [18]

C[N+](C)(C)CC(=O)O
inactive: activity, negative = inhibition ([15]; at 38 µM (top of the series)) -8.86% | outcome [1] | outcome [18]

O=c1cc(-c2ccccc2)oc2cc(O)cc(O)c12
inactive: Potency [16] > 20.6 µM | Potency [17] > 20.6 µM | outcome [18]

COc1ccc2c3c1OC1C[C@@H](O)C=C[C@@]31CCN(C)C2 (some centres not stated)
inactive: activity, negative = inhibition ([15]; at 17.2 µM (top of the series)) 12.6% | Potency [16] > 20.6 µM | Potency [17] > 20.6 µM | outcome [1] | outcome [18]

O=C1C[C@@H](c2ccc(O)cc2)Oc2cc(O)cc(O)c21
inactive: activity, negative = inhibition ([15]; at 17.2 µM (top of the series)) 0.762% | Potency [16] > 20.6 µM and > 46 µM | Potency [17] > 20.6 µM and > 46 µM | outcome [1] | outcome [18]

O=c1cc(-c2ccccc2)oc2cc(O)c(O)c(O)c12
inactive: Potency [16] > 46 µM | Potency [17] > 46 µM | outcome [1] | outcome [18]

COc1ccc(Cc2nccc3cc(OC)c(OC)cc23)cc1OC
inactive: outcome [1]

CC1(C)CCC2=C(O1)c1ccccc1C(=O)C2=O
inactive: Potency [16] > 46 µM | Potency [17] > 46 µM | outcome [1] | outcome [18]

COc1ccc(-c2coc3cc(O)ccc3c2=O)cc1
inactive: Potency [16] > 46 µM | Potency [17] > 46 µM | outcome [1]

CCn1cc(C(=O)O)c(=O)c2ccc(C)nc21
inactive: Potency [2] | activity change, negative = cytotoxicity [3] 4.63% | Potency [4] | Potency [5] | Potency [6] | Potency [7] | Potency [8] | Potency [9] | caspase-3 activation [10] 0.304% | Potency [11] | outcome [19] | outcome [20] | Potency [12] | caspase-3 activation [13] -0.0498% | Potency [14]
